# Marburg entry inh: qHTS for inhibitors of binding or entry into cells for Marburg Virus; Marburg virus pseudotyped entry inhibition, cell reporter; 300,000 tested, 1.8% active; Potency, µM (series often up to 37.8 µM), for inactives: top-dose activity change, negative = inhibition, most hits filed as inhibitors; calls by dose curve; tested in HEK293 cells; note: potency is the fitted concentration of half-maximal effect
# Vaccinia mCherry: qHTS for Stage-Specific Inhibitors of Vaccinia Orthopoxvirus: mCherry Reporter Primary qHTS; Potency, µM (doses to about 36.5 µM), for the others: at the highest dose activity change, negative = inhibition, most hits filed as inhibitors; 310,000 tested, 0.63% active; Vaccinia virus mCherry reporter infection, fluorescence; calls by dose curve; tested in A549 cells; note: potency is the fitted concentration of half-maximal effect; nearly all actives have a fitted effect of over 35% in size
# LASV entry inh: qHTS for Inhibitors of binding or entry into cells for Lassa Virus | Lassa virus pseudotype entry inhibition, cell reporter | Potency, µM (series often up to 37.9 µM), inactives show top-dose activity change, negative = inhibition, hits mostly inhibitors | 300,000 tested, 1.2% active; calls by dose curve; tested in HEK293 cells; note: potency is the fitted concentration of half-maximal effect; nearly all actives have a fitted effect of over 50% in size
# HCV inh: qHTS Assay for Inhibitors of Hepatitis C Virus (HCV); Potency, µM (top dose mostly 41.8 µM), without a hit: at the top dose activity change, negative = inhibition, usual class: inhibitors; 340,000 tested, 3.4% active; Huh7.5.1 HCVcc-Cre infection, luciferase reporter, 44 h; active = well fitted inhibition curve with a large enough effect; inconclusive = small, poorly fitted or top-dose-only effect, or another doubt; inactive = no such curve, though single readings can be large or run the other way; note: potency is the fitted concentration of half-maximal effect
#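 Infectious HCVcc-Cre (~0.5 moi) was added to cells just after compound, with cells seeded 4 h earlier at 1,000 per well. Luciferase activity after 44 h culture reported infection; substrate was incubated 15 min at room temperature before reading.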
# VACV Venus inh: qHTS for Stage-Specific Inhibitors of Vaccinia Orthopoxvirus: Venus Reporter Primary qHTS; Vaccinia virus Venus reporter expression, fluorescence; Potency, µM (series often up to 36.5 µM), for the others: at the highest dose activity change, negative = inhibition, most hits filed as inhibitors; 330,000 tested, 0.46% active; AID 720580, 2013; calls by dose curve; tested in A549 cells; note: potency is the fitted concentration of half-maximal effect; nearly all actives have a fitted effect of over 30% in size
# HCMV antiviral: qHTS Assay for inhibitors of the human cytomegalovirus (HCMV); activity change, negative = inhibition, % at 57.5 µM; 410,000 tested, 4.5% active; HFF cells, HCMV-luciferase reporter, 72 h; stronger effect = lower value; AID 1259415, 2018; in the data active = activity change below about -60%; inconclusive = no clear call, values can overlap the other calls; inactive = above about -39%
#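 Steps: HFFs plated, 16 h 37C; compounds added; HCMV-luciferase added to MOI 1 PFU/cell; 72 h 37C; OneGlo reagent, 5 min room temperature; luminescence read, normalized to controls.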
# Active calls of the source: *; i = inactive; ? = inconclusive; / = not tested or not shown; ! = repeats disagree; [ ] = remark or other dose. Sampled rows, rich in hits. Any-hit rate of the full collection: about 7.8%. % is set by controls: 0 for no effect and ±100 for the full control effect.
SMILES,Marburg entry inh,Vaccinia mCherry,LASV entry inh,HCV inh,VACV Venus inh,HCMV antiviral
NS(=O)(=O)c1ccc(N/N=C/c2ccccn2)c([N+](=O)[O-])c1,?,/,?,?,/,-64*
COc1ccccc1CC(=O)N1CCN(c2ccc([N+](=O)[O-])cc2)CC1,/,/,/,6.3µM*,/,?
COC(=O)C1=C(c2cccc(OCc3ccccc3)c2)C[C@@H]2CC[C@H]1N2C(=O)NCc1ccc(C(F)(F)F)cc1,/,-8%,/,10µM*,?,?
C=CC1=C(C)C2=CC3=NC(=C(CC(=O)[O-])C4=NC(=C(C)C4=C([O-])[O-])C=c4[n-]c(c(C)c4CC)=CC1=N2)C(CCC(=O)[O-])C3C.[Cu+2].[Na+].[Na+].[Na+] (stereo not given),/,-18%,/,/,-6%,/
C=C(C)COc1ccc2c(CC)cc(=O)oc2c1C,?,14%,1%,11µM*,-4%,-12
C=CCn1c(O)c(N=NC(=O)CNC(=O)c2ccco2)c2ccccc21,-30%,?,-1%,-1%,-22%,-11
COc1ccc(-n2ncc3c(SCC(=O)N4CCN(c5ccccc5OC)CC4)ncnc32)cc1,?,/,?,13µM*,/,-14
COc1cc(/C=C/c2ccc3cccc([N+](=O)[O-])c3n2)ccc1OCC#N,?,?,?,4.5µM*,-19%,-93*
COC(=O)C1=C(c2ccc(F)cc2OCc2ccccc2)C[C@@H]2CC[C@H]1N2C(=O)NCc1ccc2c(c1)OCO2,/,-29%,/,10µM*,?,-26
COc1ccc(C(=O)NCCN2Cc3ccccc3OC(c3ccsc3)C2)c(OC)n1 (stereo not given),/,-8%,/,/,10%,/
CC(C)CON=C1C[C@@H](O)[C@@H](O)[C@@H]2[C@H]3C(=O)N(C[C@@H]4CCCO4)C(=O)[C@@H]3CC[C@H]12,-10%[14.2 µM],/,/,/,/,/
O=C1CN=C(c2cccc(Br)c2)c2cc(Br)ccc2N1,7.9µM*,-3%,?,-28%,-16%,-24
Cc1ccc(C(CCN)c2ccco2)cc1 (stereo not given),?,/,7%,-13%,/,9
CC1=C(O)C(=O)C=C2C1=CC=C1C2(C)CCC2(C)C3CC(C)(C(=O)O)CCC3(C)CCC12C (stereo not given),2.8µM*,22µM*,?,?,10µM*,-78*
COc1ccc(CCNC(=O)c2ccc3c(c2)CCN3S(C)(=O)=O)cc1OC,-5%[46.1 µM],-13%,0%[46.1 µM],/,-3%,-5
CCCNC(=O)CCn1nc(-c2ccc(C)cc2)c2ccccc2c1=O,/,-24%,-21%[46.1 µM],-18%,-17%,-65*!
O=C(Nc1nc2ccc(S(=O)(=O)N3CCCC3)cc2s1)C1CCCCC1,?,?,-25%,?,?,-62*
CCOC(=O)c1c(NC(=O)CSc2ncccn2)sc2c1CCN(Cc1ccccc1)C2,16µM*,/,?,?,/,29
O=C(Nc1nccs1)c1cc([N+](=O)[O-])ccc1Cl,/,/,/,-16%,/,-103*
CN1C(=CC=C2C=C(I)C(=O)C(I)=C2)C(C)(C)c2ccccc21,-3%[46.1 µM],198%,12%,-24%,480%,-77*
Fc1ccc(F)c(NC(=S)NCCc2ccccc2)c1,?,-4%,?,-14%,-2%,-66*
CCC(c1nnnn1-c1ccc2c(c1)OCCO2)N1CCC(n2c(=O)[nH]c3ccccc32)CC1 (stereo not given),/,6%,/,/,-11%,?
C[C@H]1[C@@H](NS(=O)(=O)c2cccs2)CC[C@@]23CCCN2C(=O)CCC[C@@H]13,/,/,/,/,/,3
Cc1nn(Cc2c(Cl)cccc2Cl)c(C)c1NC(=O)c1cc(C(C)C)on1,/,-24%,/,?,-20%,-98*
c1ccc(-n2cnnc2SCc2cn3ccsc3n2)cc1,?,/,0%,16%,/,-11
SMILES,Marburg entry inh,Vaccinia mCherry,LASV entry inh,HCV inh,VACV Venus inh,HCMV antiviral
O=[S+]1([O-])C[C@@H](N2CCN(CCO)CC2)[C@@H](COCc2ccccc2)N1,/,/,12%[46.1 µM],/,/,/
CC(c1ccc(Cl)cc1)N(CCN(C)C)c1ccccn1 (stereo not given),/,/,/,/,/,-19
NC(=O)Cn1c(S(=O)(=O)Cc2ccccc2)nc2ccccc21,5%,i,-14%,9%,-10%,-23
CNS(=O)(=O)c1ccc2ccccc2c1,2%[46.1 µM],-13%,2%,13%,-8%,-25
Cc1ccc(CS(=O)(=O)c2ccc(C(=O)N3CCN(c4ccccn4)CC3)cc2[N+](=O)[O-])cc1,?,-29%,-24%,?,-21%,-91*
O=C(NCCC1=CCCCC1)c1ccc2c(c1)N(Cc1ccc(Cl)cc1)C(=O)c1ccccc1S2(=O)=O,11µM*,-12%,?,/,-23%,31
CC(=O)C1=CCC(c2ccccc2)N(S(=O)(=O)c2ccccc2C)C1 (stereo not given),/,6%,/,/,-9%,-13
COC(=O)C1=C(C(=O)OC)[C@@H]2N(CC=C(C)C)c3ccccc3[C@@]23CCC(=O)N(Cc2cccc(C(F)(F)F)c2)C3=N1,-28%[14.2 µM],/,?,/,/,/
CCCCCCc1cc2cc(-c3nnc(-c4ccccc4O)o3)c(=O)oc2cc1O,19%,-8%,-1%,?,-3%,-104*
O=[N+]([O-])c1cccc(NC(=S)NCCc2ccccc2)c1,?,?,-5%,13µM*,-21%,-95*
COc1ccccc1CNC(=O)COCc1cc(-c2ccc3c(c2)OCO3)on1,/,-13%,7%[46.1 µM],/,-12%,0
COc1ccc(C2=CC(c3ccc(OC)c(OC)c3)c3c(c4ccccc4oc3=O)O2)cc1OC (stereo not given),/,-15%,/,10µM*,-30%,-64*
O=c1c2cc(Br)ccc2nc(-c2ccc([N+](=O)[O-])cc2)n1O,?,-7%,-8%,-11%,-14%,-39
O=S(=O)(NC1CCSc2ccccc21)c1ccccc1 (stereo not given),?,-29%,1%[46.1 µM],16%,-12%,-28
CCC(=O)c1ccc(OCC(=O)Nc2cc(S(=O)(=O)N3CCCCC3)ccc2OC)cc1,/,/,/,11µM*,/,-5
CCN(CC)S(=O)(=O)c1nnc(NC(=O)COc2cccc(C)c2)s1,/,-9%,-3%[46.1 µM],/,-8%,19
c1ccc(C(c2ccccn2)c2ccccn2)cc1,13%,i,17%,0%,-9%,-27
CCn1cc(S(=O)(=O)NC2CCCCC2)cn1,-24%[46.1 µM],0%,?,8%,4%,-60*

# Screening results from PubChem.
